The list shows a part of the results. Records with an inconclusive call do not appear. Calls of active or inactive are those of the source. The call rests on the fitted dose curve; in most records, active means well fitted inhibition curve with a large enough effect; inconclusive means small, poorly fitted or top-dose-only effect; inactive means no such curve, though single readings can be large or run the other way.
What follows are molecules tested against 4'-phosphopantetheinyl transferase Sfp (Bacillus subtilis (strain 168)) (UniProt P39135) (assay: qHTS Assay for Inhibitors of Bacillus subtilis Sfp phosphopantetheinyl transferase (PPTase): SAR Round 2). Conditions: purified Sfp enzyme, PPTase activity.
Text: The covalent attachment of a phosphopantetheinyl (4'-PP) arm to a variety of synthases and other proteins is a key posttranslational protein modification. The 4'-PP is installed on the proteins post-translationally from coenzyme A (CoA) on a conserved serine residue by action of phosphopantetheinyl transferase (PPTase) enzymes. Phosphopantetheinylation is essential for synthase activity, and removal of the PPTase gene precludes natural product synthesis in microorganisms, or in the case of fatty acid biosynthesis, renders the organism unviable. PPTase enzymes belong to a distinct structural superfamily. Within bacteria, these enzymes are grouped into two classes based upon primary structure, the AcpS-Type and Sfp-Type PPTases.
Sfp-type PPTases, corresponding to an activator of surfactin production in Bacillus subtilis, are responsible for modifying type I polyketide and nonribosomal peptide synthases of prokaryotes. Sfp-type PPTases are responsible for the activation of a variety of pathogen-associated virulence factors. Among these compounds are toxins such as mycolactone from Mycobacterium ulcerans, siderophores such as vibriobactin from Vibrio cholerae or mycobactin from Mycobacterium tuberculosis, as well as the mycolic acids which form the waxy cell wall of Mycobacteria. The biosyntheses of these natural products are considered attractive targets for drug design.
In search of small molecule Sfp-PPTase inhibitors, a fluorescence quenching assay was developed for detection of Bacillus subtilis Sfp-PPTase enzymatic activity in a miniaturized high-throughput format. The consensus ybbr acceptor peptide […] was N-terminally labeled with Black Hole Quencher-2 (BHQ-2) and used in combination with rhodamine-labeled coenzyme A as a co-substrate.
Inhibition of Sfp-PPTase was detected by recording the fluorescence intensity change over a 30-minute reaction period at a 525 nm excitation and 598 nm emission. Reagents were supplied by Michael Burkart and Timothy Foley, University of California at San Diego.
NIH Chemical Genomics Center [NCGC]
NIH Molecular Libraries Probe Centers Network [MLPCN]
Assay Submitter (PI): Michale Burkart, University of California, San Diego
Assay Buffer: 50 mM Hepes-Na pH 7.6, 10 mM MgCl2, 0.01% Nonidet P-40, and 0.01% BSA.
3 uL of Sfp-PPTase enzyme (final concentration 15 nM) and 1 uL of substrate mixture (final concentration for rhodamine-CoA and BHQ-2-YbbR 5 uM and 12.5 uM, respectively) dispensed in columns 1, 2, 5 - 48. Columns 1 and 2 used to generate neutral control (uninhibited reaction)
Three uL of reagents, consisting of buffer (in columns 3 and 4 as negative control) and Sfp-PPTase (in columns 1, 2, 5 - 48) were dispensed into 1,536-well Greiner black solid bottom plate. Compounds (23 nL) were transferred via Kalypsys pintool equipped with 1,536-pin array. The plate was incubated for 15 min at room temperature, followed by the addition of 1 uL substrate to start the reaction. The plate was then centrifuged at 1000 rpm for 15 seconds, and the fluorescence intensity recorded on a ViewLux High-throughput CCD imager (Perkin-Elmer) using standard BODIPY optics (525 nm excitation and 598 nm emission). The plate was then incubated for 30 minutes, and a second read on the ViewLux was performed. The fluorescence intensity difference over the 30-minute period was used to calculate the respective reaction rate for each well.

Potency, active:
Cc1ccc(N2CCN(C(=S)Nc3cc(C)ccn3)CC2)cc1 5130 nM, Cc1cc(C)nc(NC(=S)N2CCN(c3cccc(C#N)c3)CC2)c1 1620 nM, COc1ccnc(NC(=S)N2CCN(c3ncc(C(F)(F)F)cc3Cl)CC2)c1 290 nM, COc1cccc(NC(=S)N2CCN(c3ccccc3C(F)(F)F)CC2)n1 3240 nM, Cc1cc(C)nc(NC(=S)N2CCN(c3ccc4nonc4c3)CC2)c1 6460 nM, Cc1cc(C)nc(NC(=S)N2CCN(c3ccc(Cl)cc3C(F)(F)F)CC2)c1 580 nM, Cc1cc(C)nc(NC(=S)N2CCN(c3ccc(Cl)cc3F)CC2)c1 910 nM, Cc1cc(C)nc(NC(=S)N2CCN(c3cccc(C(F)(F)F)c3)CC2)c1 510 nM
